PubChem BioAssay (NCATS)
Results filed as inconclusive are left out. Entries that show only a call come without a potency. Unmarked numbers belong to inactive results. Activity calls are given as the source filed them. Calls come from the whole dose curve; as a rule, active = well fitted inhibition curve with a large enough effect; inconclusive = small, poorly fitted or top-dose-only effect; inactive = flat fitted curve, though single readings scatter.

Biological target: Calcium and integrin-binding protein 1 (Homo sapiens) (UniProt Q99828)
Sequence (Q99828 whole entry, looked up): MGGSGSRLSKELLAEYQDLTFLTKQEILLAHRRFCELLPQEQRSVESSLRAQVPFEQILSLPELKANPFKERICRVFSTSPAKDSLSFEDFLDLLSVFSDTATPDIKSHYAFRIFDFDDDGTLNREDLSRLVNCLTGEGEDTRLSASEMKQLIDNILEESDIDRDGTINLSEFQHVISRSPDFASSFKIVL
Experiment: Primary qHTS for Identification of Calcium Integrin Binding Protein 1 (CIB1) Competitor (AID 1508620);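 for activity change, negative = inhibition: GST tagged CIB1 binding a fluorescein labelled alphaIIb integrin peptide tracer; top concentration of the series differs between compounds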
Conditions: CIB1-GST / FITC-alphaIIb peptide fluorescence polarization; series mostly up to 114 µM
Text: Assay Provider: Ulhas P. Naik, PhD Sidney Kimmel Medical College Thomas Jefferson University, Philadelphia, PA Primary function of platelets is to maintain hemostasis. At the site of vascular injury, platelets adhere to adhesive proteins such as collagen and von Willebrand factor. Adherent platelets are activated and generate soluble platelet agonists such as thrombin, ADP and thromboxane A2. Following exposure of circulating platelets to these agonists, results in platelet shape change, granule secretion and activation of platelet integrin alphaIIb-beta3. Ligand binding to activated integrin alphaIIb-beta3 triggers outside-in signaling, leading to platelet aggregation, stabilization of platelet plug, and clot retraction. Upon atherosclerotic plaque rupture also causes platelet plug formation, which underlies a number of cardiovascular diseases such as myocardial infraction and stroke. A number of anti-platelet drugs such as aspirin, clopidogrel, prasugrel, vorapaxar, and eptifibatide are currently available to prevent the thrombotic complications. However, these anti-platelet agents have several limitations including inherent variability in individual responses, developing resistance, and serious bleeding side effects. For these reasons they are not suitable for long-term protection. Based on the experiences with current anti-platelet drugs, it appears that the most useful therapeutic approach is to intersect the secondary responses such as integrin outside-in signaling or recruitment of platelets by TxA2 and secreted ADP. Compounds, which can largely preserve the primary hemostatic function of platelets but inhibit secondary response will be most desired therapeutic agents for treatment of cardiovascular disease. CIB1 is a calcium integrin binding protein, which specifically interact with the alphaIIb subunit of integrin alphaIIb-beta3. Binding of CIB1 to alphaIIb regulates the outside-in signaling in platelets, which is needed for thrombus stabilization and thrombus growth. […] Therefore, we propose that discovery of a small molecule that can prevent the association of CIB1 and alphaIIb-beta3 will be a potential anti-platelet agent that can block the thrombus formation without undue effect on hemostasis. Reference: [1] Naik MU, Nigam A, Manrai P, et al. CIB1 deficiency results in impaired thrombosis: the potential role of CIB1 in outside-in signaling through integrin alpha IIb beta 3. J Thromb Haemost.
PROTOCOL TABLES SEQUENCE No. (1, 2, 3, etc.); […] (e.g., Cells, Incubation, Reagent, etc.); VALUE and DESCRIPTION. 1; Reagent; 3 uL; Protein or buffer (4/3x) 2; Compound; 46 nL; Control inhibitor / compound library 3; Time; 15 min; Room temperature incubation 4; Reagent; 1 uL; Fluorescent labeled peptide (4x) 5; Time; 1000 rpm; Centrifuge 6; Time; 15 min; Room temperature incubation 7; Detection; Ex 480/ Em 540; ViewLux Fluorescence Read NOTES (numbers refer to sequence above) 1; Protein Mixture: C1B1-GST (final concentrations of 1 uM). […] 3; Room temperature incubation. 4; Fluorescent Labeled Peptide: FITC-aIIb (final concentration of 100 nM). Sequence of alphaIIb peptide: Acetyl-[…]-FITC (purity is 95.83%). 5; Centrifuge 1000 rpm (164 g) for 15 seconds. 6; Room temperature incubation. 7; ViewLux Fluorescent Polization Read: excitation = 480(20) / emission = 540(25) S and P; FITC Dichroic mirror.
Potency is the fitted concentration of half-maximal effect.

| Structure (SMILES) | Potency | activity change, negative = inhibition |
| --- | --- | --- |
| COc1cc(C)[nH]c(=O)c1CNC(=O)c1c(C)n([C@H](C)C2CCOCC2)c2ccccc12 | inactive |  |
| C[C@@]1(C(=O)O)CC[C@]2(C)CC[C@]3(C)C4=CC(=O)c5cc(O)c(O)cc5[C@]4(C)CC[C@@]3(C)[C@@H]2C1 | inactive |  |
| N#C[C@@H](O[C@@H]1O[C@H](CO[C@@H]2O[C@H](CO)[C@@H](O)[C@H](O)[C@H]2O)[C@@H](O)[C@H](O)[C@H]1O)c1ccccc1 | inactive |  |
| CC1=C2C[C@H]3[C@@H](CC=C4C[C@@H](O)CC[C@@]43C)[C@@H]2CC[C@]12O[C@@H]1C[C@H](C)CN[C@H]1[C@H]2C | inactive |  |
| C/C=C(\C)C(=O)OC1C(C)OC(OC2C(C)OC(OC3CCC4(C)C(=CCC5C4CCC4(C)C(C(C)OC6OC(COC7OC(CO)C(O)C(O)C7O)C(O)C(O)C6O)CCC54O)C3)CC2OC)C(O)C1OC (stereo not given) | inactive |  |
| C/C=C(\C)C(=O)O[C@H]1[C@H](OC(C)=O)[C@]2(CO)[C@H](O)[C@H](O)[C@]3(C)C(=CCC4[C@@]5(C)CC[C@H](O[C@@H]6O[C@H](C(=O)O)[C@@H](O)[C@H](O[C@@H]7OC[C@H](O)[C@H](O[C@@H]8OC[C@H](O)[C@H](O)[C@H]8O)[C@H]7O)[C@H]6O[C@@H]6O[C@H](CO)[C@@H](O)[C@H](O)[C@H]6O)C(C)(C)C5CC[C@]43C)[C@@H]2CC1(C)C (stereo not given in full) |  | 1% [at 12.4 µM] |
| CC1=CC2/C=C(\C)CCC(O)C3OC(C)(C)OC3CC(=O)OC23C(=O)NC(CC(C)C)C3C1C (stereo not given) | inactive |  |
| OC1(c2ccc(Cl)cc2)c2ccccc2C2=NCCN21 (stereo not given) | inactive |  |
| CCCSP(=O)(OCC)SCCC | inactive |  |
| CC(CCc1ccc(O)cc1)O[C@@H]1O[C@H](CO[C@H]2OC[C@](O)(CO)[C@H]2O)[C@@H](O)[C@H](O)[C@H]1O (stereo not given in full) | inactive |  |
| Cc1cn(C[C@H](N)C(=O)O)c(=O)n(Cc2cc(-c3ccccc3)sc2C(=O)O)c1=O | inactive |  |
| CC(=O)OC12C(O)C(C)C3(O)C4C=C(C)C(=O)C4CC(CO)=CC3C1C2(C)C (stereo not given) | inactive |  |
| C[C@H](NC(=O)Cc1cc(F)cc(F)c1)C(=O)N[C@@H]1N=C(c2ccccc2)c2ccccc2N(C)C1=O | inactive |  |
| CN(C)CCc1c[nH]c2ccc(CN3CCN(C)S3(=O)=O)cc12 | inactive |  |
| COC(=O)N1CCN(C(=O)Cc2ccc(Cl)c(Cl)c2)[C@@H](CN2CCCC2)C1 | inactive |  |
| COC1C(O)C(OC2CCC3(C=O)C(CCC4C3CCC3(C)C(C5=CC(=O)OC5)CCC43O)C2)OC(C)C1OC1OC(CO)C(O)C(O)C1O (stereo not given) | inactive |  |
| CC(C)(C)c1cc(C(C)(C)C)c2c(c1)C(O)(C(F)(F)F)C(=O)O2 (stereo not given) | inactive |  |
| C[CH2][Hg][S]c1ccccc1C(=O)O | 22.4 µM (active) |  |
| C=C(CO)C(=O)O[C@H]1C/C(C)=C/CC/C(CO)=C/[C@H]2OC(=O)C(=C)[C@H]12 | inactive |  |
| CC[C@H]1CN2CC[C@H]1C[C@@H]2[C@@H](O)c1ccnc2ccc(OC)cc12 | inactive |  |

| Structure (SMILES) | Potency | activity change, negative = inhibition |
| --- | --- | --- |
| COc1ccccc1CN[C@H]1C2CCN(CC2)[C@H]1C(c1ccccc1)c1ccccc1 | inactive |  |
| CC1C/C=C/C(O)C(O)CC/C=C/c2cc(O)cc(O)c2C(=O)O1 (stereo not given) | inactive |  |
| CCN1CC2(COC)C3[C@@H](OC)C4C1C3(C1C[C@]3(O)[C@H](OC(=O)c5ccccc5)C1[C@]4(OC(C)=O)[C@@H](O)[C@@H]3OC)[C@H](OC)C[C@H]2O (stereo not given in full) | inactive |  |
| CCC(C)(C#N)O[C@@H]1O[C@H](CO)[C@@H](O)[C@H](O)[C@H]1O (stereo not given in full) | inactive |  |
| CC(=O)OC1CC(O)C(C)(C)C2CC(OC(C)=O)C3(C)C(CCC4(C)C(c5ccoc5)C(=O)C5OC543)C12C (stereo not given) | inactive |  |
| O=C(O)c1ccnc2cc(C(OCCN3CCCCC3)c3ccccc3Cl)[nH]c12 (stereo not given) | inactive |  |
| Clc1ccc(OCC2=NCCN2)cc1Cl | inactive |  |
| CN1[C@@H]2CC[C@H]1CC(OC(=O)C1C=Nc3ccccc31)C2 (stereo not given in full) | inactive |  |
| COC1CC(OC2CCC3(C)C(CCC4C3CCC3(C)C(C5=CC(=O)OC5)C(OC(C)=O)CC43O)C2)OC(C)C1OC1OC(CO)C(O)C(O)C1O (stereo not given) | inactive |  |
| CC(C)C1(OO)C=C2C(=O)CC3C(C)(C(=O)O)CCCC3(C)C2CC1 (stereo not given) | inactive |  |
| CN1CCC[C@@H]1Cc1c[nH]c2ccc(Nc3ncccc3[N+](=O)[O-])cc12 | inactive |  |
| COC1CC(OC2CCC3(C=O)C(CCC4C3CCC3(C)C(C5=CC(=O)OC5)CCC43O)C2)OC(C)C1OC1OC(CO)C(O)C(O)C1O (stereo not given) | inactive |  |
| CC[C@H]1CN2CC[C@H]1C[C@H]2[C@H](O)c1ccnc2ccc(OC)cc12 | inactive |  |
| CCC1NC(=O)C2C(Cl)C(Cl)CN2C(=O)C(C(C)O)NC(=O)CC(c2ccccc2)NC(=O)C(CO)NC1=O (stereo not given) | inactive |  |
| C[C@@H]1C(=O)O[C@H]2[C@H](O)[C@@]34[C@@H]5OC(=O)[C@@]3(O[C@@H]3OC(=O)[C@@H](O)[C@@]34[C@H](C(C)(C)C)[C@H]5O)[C@@]12O | inactive |  |
| C=C1[C@@H]2CC[C@@]3(C)[C@H](c4ccoc4)OC(=O)C[C@]13O[C@H]1CC(=O)C(C)(C)[C@H](C(OC(C)=O)C(=O)OC)[C@]12C (stereo not given in full) | inactive |  |
| OCCCCC#Cc1cncc(OC[C@@H]2CCN2)c1 | inactive |  |
| C=CC(C)(C)c1[nH]c2cccc3c2c1C[C@@H]1[C@@H]3[C@@H](OC(C)=O)[C@H](C)CN1C | inactive |  |
| CC(N)Cc1c[nH]c2ccccc12 (stereo not given) | inactive |  |
| Clc1ccc(N2C[C@H]3CC[C@@H](C2)N3)nn1 | inactive |  |
